According to PubChem BioAssay (NCATS):
Several values for one entry are separate records, joined by “and”; a condition that tells them apart may be missing. Identical values can stand only once. Inconclusive results are not listed. Activity calls are given as the source filed them. Unless noted, the call rests on the fitted dose curve; in most records, active means well fitted curve in the direction sought with a large enough effect; inconclusive means small, poorly fitted or top-dose-only effect, or another doubt; inactive means no such curve, though single readings can be large; an effect the other way counts as inactive or inconclusive.

Tests used:
[1] = Cell Viability - MRC5 (AID 434; calls by dose curve;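 further: potency means the concentration at half of the fitted maximal effect; cells exposed to compound for 40 hours at 37 °C; potency reflects cytotoxicity seen as loss of intracellular ATP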); conditions: MRC5 lung fibroblast viability, qHTS
Outline: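 AC50 values come from Hill-equation fits of intracellular ATP loss, measured by CellTiter-Glo luminescence. Normal lung fibroblasts (MRC5) had 40 hr compound treatment at 37 C, normalized between DMSO and 100 uM tamoxifen.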

[2] = Cell Viability - HUV-EC-C (AID 542); conditions: HUV-EC-C endothelial cell viability, qHTS; series mostly up to 92.2 µM;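 further: cells exposed to compound for 40 hours; on the % scale 0 is the no-effect control and ±100 the full control effect; nearly all actives have a fitted effect of over 35% in size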
Outline: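 Cells were seeded at 1000 per well and incubated 5 hr at 37 °C before compound addition. After 40 hr at 37 °C, CellTiter-Glo reagent was added for 20 min and luminescence read. AC50 values came from Hill-equation modelling.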

[3] = Cellular Toxicity (caspase-3) HepG2 (AID 654); conditions: HepG2 caspase-3 activation, luminescence; series mostly up to 92.2 µM;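 further: cells exposed to compound for 16 hours before reading; 0% = DMSO alone and 100% = caspase signal from 100 µM tamoxifen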
Outline: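 Caspase 3/7 activation in HepG2 is measured as rising luminescence after a 16 hr treatment at 37 °C. Values are scaled between DMSO basal and 100 uM tamoxifen, and AC50 is fitted with the Hill equation.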

[4] = Cellular Toxicity (caspase-3) HUV-EC-C (AID 656); conditions: HUV-EC-C cells, caspase-3 activation (apoptosis); series mostly up to 92.2 µM
Outline: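 HUV-EC-C endothelial cells, 1000/well, were pre-incubated 5 hr at 37°C, then exposed to compounds for 16 hr at 37°C. Caspase-Glo 3/7 luminescence was read after 20 min at room temperature. AC50 came from Hill fits, normalized to DMSO and 100 uM tamoxifen.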

[5] = Cellular Toxicity (caspase-3) SHSY5Y (AID 657); conditions: SH-SY5Y caspase-3 activation; series mostly up to 91.7 µM
Outline: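 SH-SY5Y human neuroblastoma cells (1500/well) were treated with compounds for 16 h at 37 °C, then Caspase-Glo 3/7 luminescence was read after 1 h at room temperature. Data normalized to DMSO and 10 uM staurosporine; AC50 from Hill fits.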

[6] = Cellular Toxicity (caspase-3) MRC-5 (AID 659); conditions: MRC-5 cells, luminescence, normalized: DMSO 0%, 10 µM staurosporine 100%; series mostly up to 91.7 µM
Outline: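 Luminescent Caspase-Glo 3/7 read-out (1 h, room temperature) after a 16 h, 37 °C compound exposure of MRC-5 lung fibroblasts at 1500 cells/well. Concentration-response AC50 from Hill equation; 0% DMSO, 100% 10 uM staurosporine.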

[7] = Cellular Toxicity (caspase-3) Mesangial (AID 660); conditions: mesangial cells, normalized: DMSO 0%, 100 µM tamoxifen 100%; series mostly up to 91.7 µM;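 further: combined caspase 3 and 7 activity read by Caspase-Glo luminescence; cells exposed to compound for 16 h before the caspase read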
Outline: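 Seed cells derived from normal human renal glomeruli, incubate 5 h, add compounds across concentrations and incubate 16 h at 37 °C. Caspase 3/7 activation is then quantified by luciferase light, with AC50 derived by Hill modeling.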

[8] = Cellular Toxicity (caspase-3) SK-N-SH (AID 661); conditions: SK-N-SH caspase-3 activation, qHTS, DMSO as zero, staurosporine as full; series mostly up to 91.7 µM
Outline: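 Cells were seeded and incubated 5 hr at 37 °C, dosed with compound over a concentration range for 16 hr, then given Caspase-Glo 3/7 reagent for 1 hr at room temperature before luminescence reading.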

[9] = Cellular Toxicity (caspase-3) H-4-II-E (AID 663); conditions: H-4-II-E rat hepatoma; Potency: caspase-3 activation; series mostly up to 92.2 µM
Outline: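 Caspase 3/7 activation measured by luminescent aminoluciferin substrate cleavage after 16 hr compound treatment of H-4-II-E cells in complete medium. Increase normalized between DMSO (basal) and 100 uM tamoxifen (100%); Hill-equation AC50 from concentration-response.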

[10] = Cellular Toxicity (caspase-3) N2a (AID 665); conditions: N2a cells, luminescence, normalized: DMSO 0%, 10 µM staurosporine 100%; series mostly up to 92.2 µM;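 further: compound exposure lasted 16 h at 37 °C before readout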
Outline: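 Caspase-3/7 activation, measured as increased luminescence from aminoluciferin release, is quantified in mouse N2a cells exposed to compounds for 16 h. Values are normalized to DMSO and 10 uM staurosporine, with AC50 derived by Hill modelling.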

[11] = Cellular Toxicity (caspase-3) NIH 3T3 (AID 666); conditions: NIH 3T3 caspase-3 activation, apoptosis/toxicity, 0% DMSO, 100% is 100 µM tamoxifen; series mostly up to 92.2 µM;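 further: 0% = DMSO basal and 100% = 100 µM tamoxifen stimulation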
Outline: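 Cells were plated at 1000 per well and incubated 5 hr at 37°C, then compound was added for 16 hr. Caspase-Glo 3/7 reagent followed for 20 min at room temperature before luminescence was read.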

[12] = Cellular Toxicity (caspase-3) Renal Proximal Tubule (AID 667); conditions: renal proximal tubule cells, primary cells freshly taken from rat; Potency: caspase-3 activation; series mostly up to 91.7 µM;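 further: cells exposed to compound for 16 hours at 37 °C before detection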
Outline: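 Primary rat proximal tubule cells, 1000/well, 5 h plating at 37 °C, then compound 16 h at 37 °C. Caspase-Glo 3/7 reagent, 1 h RT, luminescence. Normalized to DMSO (basal) and 10 uM staurosporine (100%); Hill-fit AC50.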

[13] = MultiTox-Fluor Cytotoxicity Assay - LYMP1-001 - Dead Cells (AID 946); conditions: LYMP1-001 lymphoblastoid cells, dead-cell protease fluorescence; series mostly up to 92.2 µM;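 further: 0% = DMSO and 100% = tetraoctylammonium bromide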
Outline: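 In this qHTS, 15 uM tetraoctylammonium bromide defined 100% and DMSO defined basal activity. Lymphoblastoid cells (LYMP1-001, 2500 per well) received compound for 16 hr at 37 C before a fluorogenic dead-cell substrate readout at 485/520 nm.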

[14] = MultiTox-Fluor Cytotoxicity Assay - LYMP1-003 - Dead Cells (AID 961); conditions: LYMP1-003 lymphoblastoid cells, dead-cell protease fluorescence; series mostly up to 92.2 µM;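 further: 0% = DMSO and 100% = tetraoctylammonium bromide; nearly all actives have a fitted effect of over 70% in size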
Outline: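 Acute toxicity is scored as increased dead-cell protease activity in human lymphoblastoid LYMP1-003 cells after 16 h compound exposure in complete culture medium. Activity is normalized to DMSO basal and 15 uM tetraoctylammonium bromide as full response.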

[15] = MultiTox-Fluor Cytotoxicity Assay - LYMP1-003 - Live Cells (AID 962); conditions: LYMP1-003 lymphoblastoid cells, MultiTox-Fluor live-cell protease fluorescence; series mostly up to 92.2 µM;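 further: 0% = DMSO only and full loss = 92 µM tetraoctylammonium bromide; cytotoxic hits lower the live-cell protease signal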
Outline: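 Acute cytotoxicity is scored as a drop in live-cell protease activity in human lymphoblastoid LYMP1-003 cells after 16 hr compound exposure at 37 C. AC50 values come from Hill-equation modelling of concentration-response data.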

[16] = Cell Viability - LYMP1-003 - Assay at 24 hr (AID 963); conditions: LYMP1-003 lymphoblastoid cell viability; series mostly up to 92.2 µM;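 further: plate controls were DMSO only for no effect and tetraoctylammonium bromide positive control for full effect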
Outline: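 Cytotoxicity is scored as a concentration-dependent fall in ATP-linked luciferase signal in human lymphoblastoid LYMP1-003 cells treated 24 hr at 37 C in complete culture medium.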

[17] = qHTS Assay for Identification of Small Molecule Inducers of Hypoxia Response (AID 2120; active means well fitted curve in the direction sought with a large enough effect in the signal ratio, with a control signal flat, not every such curve was filed as active; the % refers to the signal ratio; further: 0% is about no effect); conditions: hypoxia response reporter cells, beta-lactamase ratio readout; series mostly up to 104 µM
Outline: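 Cell-based qHTS for reporter induction: hypoxia response element controlled beta-lactamase in ME-180 cells. Compounds incubated 17 h at 37 degrees C; activity from blue/green (460/530 nm) ratio, inducers ranked by AC50.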

[18] = target: Peroxisome proliferator-activated receptor alpha (Homo sapiens) (UniProt Q07869); test: qHTS assay for small molecule agonists of the peroxisome proliferator-activated receptor alpha (PPARalpha) signaling pathway (AID 651778); conditions: PathHunter PPARalpha complementation, chemiluminescence, 6 h; max response: stronger effect = higher value; further: % of control where 0% means no effect
Sequence of Peroxisome proliferator-activated receptor alpha (Homo sapiens) (Q07869 whole entry, looked up): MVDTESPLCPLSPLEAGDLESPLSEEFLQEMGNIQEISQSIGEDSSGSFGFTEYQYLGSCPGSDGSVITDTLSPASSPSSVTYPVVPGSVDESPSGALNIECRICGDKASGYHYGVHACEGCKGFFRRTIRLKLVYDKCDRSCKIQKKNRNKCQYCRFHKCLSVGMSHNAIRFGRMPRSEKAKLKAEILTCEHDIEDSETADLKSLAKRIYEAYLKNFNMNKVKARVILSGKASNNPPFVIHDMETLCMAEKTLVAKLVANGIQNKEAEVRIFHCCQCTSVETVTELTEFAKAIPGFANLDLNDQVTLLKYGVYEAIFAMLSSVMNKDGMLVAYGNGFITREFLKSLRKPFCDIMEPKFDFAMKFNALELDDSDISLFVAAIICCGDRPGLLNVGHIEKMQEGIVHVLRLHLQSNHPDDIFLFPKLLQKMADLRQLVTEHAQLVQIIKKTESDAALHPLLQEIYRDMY
Outline: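 Chemiluminescence from complemented enzyme reported PPARalpha activation in cells after 6 hr of compound treatment at 37 C. The detection reagent was incubated for 60 min at room temperature, and compounds were scored as agonists.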

[19] = qHTS assay for small molecule agonists of the antioxidant response element (ARE) signaling pathway measured by Nrf2-dependant transcriptional activity - cell viability counter screen (AID 720653; active means well fitted curve in the direction sought with a large enough effect in the repeat runs; an effect the other way counts as inactive or inconclusive; further: on the % scale 0 is the no-effect control and ±100 the full control effect); conditions: ARE-bla HepG2 viability, CellTiter-Glo ATP luminescence, 16 h; max response: stronger effect = lower value
Outline: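 Cytotoxicity counter screen: intracellular ATP quantified by CellTiter-Glo luminescence in the same ARE-bla HepG2 plates, after 16 h compound exposure and a 2 h beta-lactamase substrate step.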

[20] = qHTS assay for cell viability of the p53RE-bla HCT-116 cell line (AID 743292); conditions: p53RE-bla HCT-116 viability, ATP luminescence, 16 h; series mostly up to 95 µM; further: on the % scale 0 is the no-effect control and ±100 the full control effect; nearly all actives have a fitted effect of over 55% in size
Outline: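 CellSensor p53RE-bla HCT-116 cells (4,000/well) pre-incubated 5 h at 37 C, then exposed to compounds in DMSO for 16 h at 37 C. Viability read as ATP content by CellTiter-Glo luminescence after 30 min at room temperature.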

C[Si](C)(C)Cl
inactive: Potency [1] > 92 µM | Potency [2] | Potency [3] | Potency [4] | Potency [5] | outcome [6] | outcome [7] | outcome [8] | Potency [9] | outcome [10] | outcome [11] | Potency [12] | Potency [13] | Potency [14] | Potency [15] | Potency [16] | Potency [17] | max response [18] -1.44% | max response [19] -8.15% | Potency [20]

C=CC1CO1 (centres undefined)
inactive: Potency [1] > 92 µM | Potency [2] | Potency [3] | Potency [4] | Potency [5] | outcome [6] | outcome [7] | outcome [8] | Potency [9] | outcome [10] | outcome [11] | Potency [12] | Potency [13] | Potency [14] | Potency [15] | Potency [16] | Potency [17] | max response [18] 1.5% | max response [19] -12.7% | Potency [20]

CCCCCCCCC1CO1 (centres undefined)
inactive: Potency [1] > 92 µM | Potency [2] | Potency [3] | Potency [4] | Potency [5] | outcome [6] | outcome [7] | outcome [8] | Potency [9] | outcome [10] | outcome [11] | Potency [12] | Potency [13] | Potency [14] | Potency [15] | Potency [16] | Potency [17] | max response [18] -3.27% | max response [19] 14.9% | Potency [20]

CCCCOC(=O)COc1ccc(Cl)cc1Cl
inactive: Potency [1] > 92 µM | Potency [2] | Potency [3] | Potency [4] | Potency [5] | outcome [6] | outcome [7] | outcome [8] | Potency [9] | outcome [10] | outcome [11] | Potency [12] | Potency [13] | Potency [14] | Potency [15] | Potency [16] | Potency [17] | max response [18] 7.72% and -1.16% | max response [19] -6.14% and -13.6% | Potency [20]

Brc1ccc(-c2ccccc2)cc1
inactive: Potency [1] > 92 µM | Potency [2] | Potency [3] | Potency [4] | Potency [5] | outcome [6] | outcome [7] | outcome [8] | Potency [9] | outcome [10] | outcome [11] | Potency [12] | Potency [13] | Potency [14] | Potency [15] | Potency [16] | Potency [17] | max response [18] -2.37% | max response [19] -10.1% | Potency [20]

Oc1ccc(O)c2c(O)cccc12
inactive: Potency [1] > 92 µM | Potency [2] | Potency [3] | Potency [4] | Potency [5] | outcome [6] | outcome [7] | outcome [8] | outcome [10] | outcome [11] | Potency [12] | Potency [13] | Potency [14] | Potency [15] | Potency [16] | Potency [17] | max response [18] 5.73% | max response [19] -23% | Potency [20]

CCc1ccc(C(c2ccc(CC)cc2)C(Cl)Cl)cc1
inactive: Potency [1] > 92 µM | Potency [2] | Potency [3] | Potency [4] | Potency [5] | outcome [6] | outcome [7] | outcome [8] | Potency [9] | outcome [10] | outcome [11] | Potency [12] | Potency [13] | Potency [14] | Potency [15] | Potency [16] | Potency [17] | max response [18] -1.02% | max response [19] -5.77% | Potency [20]
